Results taken from PubChem BioAssay (NCATS).
Non-standard residues stand in square brackets, D forms with d. Residues, ends and D or L forms follow the SMILES beside them. *: point of attachment. Sta = CC(C)C[C@H](N)[C@@H](O)CC(=O)O; Isovaleryl = CC(C)CC(=O)*

Assay: qHTS profiling for inhibitors of Plasmodium falciparum (HB3) proliferation (AID 743324);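 also: 100% = DMSO vehicle wells and 0% = artemisinin-treated control wells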
Conditions: Plasmodium falciparum HB3 blood-stage proliferation; at 28.7 µM (top of the series) unless noted
How it was run: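 SYBR Green fluorescence (485 ex/535 em) of lysed cultures, incubated overnight at room temperature in the dark, quantifies parasite DNA. Infected erythrocytes at 0.3% parasitemia and 2.5% hematocrit were exposed 72 h; values normalized to DMSO and 0.29 uM artemisinin controls.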

Q: With CCN(CC)CCOc1ccc(Nc2ncc3cc(-c4c(Cl)cccc4Cl)c(=O)n(C)c3n2)cc1 as the compound, how does the remaining proliferation (% of control), lower = more inhibition read?
A: -0.176%

Q: Which remaining proliferation (% of control), lower = more inhibition does the source give for Cc1cc(C2CCCCC2)n(O)c(=O)c1 here?
A: -0.0898%

Q: With Cc1nc(Nc2ncc(C(=O)Nc3c(C)cccc3Cl)s2)cc(N2CCN(CCO)CC2)n1 as the compound, how does the remaining proliferation (% of control), lower = more inhibition read?
A: 34.2%

Q: Which remaining proliferation (% of control), lower = more inhibition does the source give for CCCCN(CCCC)CCC(O)c1cc2c(Cl)cc(Cl)cc2c2cc(C(F)(F)F)ccc12 (stereo not drawn) here?
A: 0.576% [at 9.63 µM]

Assay: qHTS profiling of the MIPE4 collection as inhibitors of Plasmodium falciparum (3D7) proliferation (AID 743344);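 also: scaled between DMSO vehicle wells and 0.29 µM artemisinin as full inhibition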
Conditions: P. falciparum 3D7 in erythrocytes, SYBR Green DNA fluorescence, 72 h; at 28.5 µM (top of the series) unless noted
How it was run: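 Parasite DNA was quantified by SYBR Green I fluorescence (ex 485, em 535 nm) after overnight lysis in saponin/Triton buffer at room temperature. Cultures at 0.3% parasitemia and 2.5% hematocrit were first exposed to compound for 72 h at 37 C; signals were normalised to artemisinin (0.29 uM) and vehicle wells.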

Q: For CCN(CC)CCOc1ccc(Nc2ncc3cc(-c4c(Cl)cccc4Cl)c(=O)n(C)c3n2)cc1, which parasite growth, % of DMSO control is on record?
A: 6.09%

Q: For O=C(NOCC1CC1)c1ccc(F)c(F)c1Nc1ccc(I)cc1Cl, which parasite growth, % of DMSO control is on record?
A: 24.6%

Q: With C[C@]12CCC(=O)C=C1CC[C@@H]1[C@H]2[C@@H](O)C[C@@]2(C)[C@H]1CC[C@]2(O)C(=O)CO as the compound, how does the parasite growth, % of DMSO control read?
A: 76.9%

Q: With Cc1cc(C2CCCCC2)n(O)c(=O)c1 as the compound, how does the parasite growth, % of DMSO control read?
A: 6.27%

Q: With c1cnc2cc3c(cc2n1)C1CNCC3C1 as the compound, how does the parasite growth, % of DMSO control read?
A: 94.7%

Q: Which parasite growth, % of DMSO control does the source give for CC(C)(S)[C@@H](N)C(=O)O here?
A: 106%

Q: Which parasite growth, % of DMSO control does the source give for C[C@H](Cn1cnc2c(N)ncnc21)OCP(=O)(O)O here?
A: 171%

Q: For CCCCCCCCOc1ccccc1C(=O)Nc1ccc(C(=O)OCC[N+](C)(CC)CC)cc1, which parasite growth, % of DMSO control is on record?
A: 9.2%

Q: For CC(C)[N+]1(C)[C@@H]2CC[C@H]1CC(OC(=O)C(CO)c1ccccc1)C2 (stereo partly drawn), which parasite growth, % of DMSO control is on record?
A: 82.2%

Q: With CCCCCCCCCCCCCCCCCCCCCCO as the compound, how does the parasite growth, % of DMSO control read?
A: 94.9%

Q: For CC(C)c1ccc2oc3nc(N)c(C(=O)O)cc3c(=O)c2c1, which parasite growth, % of DMSO control is on record?
A: 54.7%

Q: Which parasite growth, % of DMSO control does the source give for N=C(N)c1ccc2cc(OC(=O)c3ccc(N=C(N)N)cc3)ccc2c1 here?
A: 6.93%

Q: Which parasite growth, % of DMSO control does the source give for CN(C)C(=O)[C@H](O)[C@H](Cc1ccccc1)NC(=O)c1cc2cc(Cl)ccc2[nH]1 here?
A: 6.18%

Q: For Cc1nc(Nc2ncc(C(=O)Nc3c(C)cccc3Cl)s2)cc(N2CCN(CCO)CC2)n1, which parasite growth, % of DMSO control is on record?
A: 13.5%

Q: For Cc1c(C(=O)NN2CCCCC2)nn(-c2ccc(Cl)cc2Cl)c1-c1ccc(Cl)cc1, which parasite growth, % of DMSO control is on record?
A: 6.76%

Q: With CNC[C@@H](O)[C@@H](O)[C@H](O)[C@H](O)CO as the compound, how does the parasite growth, % of DMSO control read?
A: 65.8%

Q: For O=C(CS(=O)Cc1ccco1)NCC=CCOc1cc(CN2CCCCC2)ccn1 (stereo not drawn), which parasite growth, % of DMSO control is on record?
A: 78%

Q: For COCCCN1CCC(NC(=O)c2cc(Cl)c(N)c3c2OCC3)CC1, which parasite growth, % of DMSO control is on record?
A: 28.3%

Q: Which parasite growth, % of DMSO control does the source give for Cc1cc2cc3c(C)cc(=O)oc3c(C)c2o1 here?
A: 93%

Q: Which parasite growth, % of DMSO control does the source give for O=C(O)CCNC(=O)c1ccc(N=Nc2ccc(O)c(C(=O)O)c2)cc1 here?
A: 57.4%

Q: With CN(C)[C@@H](CCOc1cccc2ccccc12)c1ccccc1 as the compound, how does the parasite growth, % of DMSO control read?
A: 18.8%

Q: Which parasite growth, % of DMSO control does the source give for N=C(N=C(N)N)N1CCOCC1 here?
A: 106%

Q: Which parasite growth, % of DMSO control does the source give for CCCOc1ccc2nc(NC(=O)OC)[nH]c2c1 here?
A: 82.7%

Q: Which parasite growth, % of DMSO control does the source give for Nc1ncn([C@H]2C[C@H](O)[C@@H](CO)O2)c(=O)n1 here?
A: 98%

Q: With Cc1cccc(CN2CCN(C(c3ccccc3)c3ccc(Cl)cc3)CC2)c1 (stereo not drawn) as the compound, how does the parasite growth, % of DMSO control read?
A: 6.23%

Q: Which parasite growth, % of DMSO control does the source give for CC(C)Oc1ccc2c(=O)c(-c3ccccc3)coc2c1 here?
A: 75.9%

Q: For CC(C)CC(=O)N[C@H](C(=O)N[C@H](C(=O)N[C@@H](CC(C)C)[C@@H](O)CC(=O)N[C@@H](C)C(=O)N[C@@H](CC(C)C)[C@@H](O)CC(=O)O)C(C)C)C(C)C (Isovaleryl-VV[Sta]A[Sta]-OH), which parasite growth, % of DMSO control is on record?
A: 59.4%

Q: With Clc1ccc(C(Cn2ccnc2)OCc2ccc(Sc3ccccc3)cc2)c(Cl)c1 (stereo not drawn) as the compound, how does the parasite growth, % of DMSO control read?
A: 5.64%

Q: Which parasite growth, % of DMSO control does the source give for COc1cc(C(C)=O)ccc1OCCCN1CCC(c2noc3cc(F)ccc23)CC1 here?
A: 29.6%

Q: With Clc1ccc2c(N3CCN(CCCN4CCN(c5ccnc6cc(Cl)ccc56)CC4)CC3)ccnc2c1 as the compound, how does the parasite growth, % of DMSO control read?
A: 18.8% [at 9.64 µM]

Q: Which parasite growth, % of DMSO control does the source give for COc1cc2c(N3CCN(C(=O)Nc4ccc(OC(C)C)cc4)CC3)ncnc2cc1OCCCN1CCCCC1 here?
A: 4.84%

Q: With CN1CCC(=C2c3ccccc3CCc3sccc32)CC1 as the compound, how does the parasite growth, % of DMSO control read?
A: 8.53%

Q: With Clc1ccc(C(Cn2ccnc2)OCc2c(Cl)cccc2Cl)c(Cl)c1 (stereo not drawn) as the compound, how does the parasite growth, % of DMSO control read?
A: 4.82%

Q: With CC1=C(C(=O)O)N2C(=O)[C@@H](NC(=O)[C@H](N)C3=CCC=CC3)[C@H]2SC1 as the compound, how does the parasite growth, % of DMSO control read?
A: 79.3%
